Data on 13 compounds can be found in PubChem BioAssay (NCATS).

Assay [1] is described as follows: qHTS profiling of the MIPE4 collection as inhibitors of Plasmodium falciparum (3D7) proliferation (AID 743344).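 Also: scaled between DMSO vehicle wells and 0.29 µM artemisinin as full inhibition.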 Particulars: P. falciparum 3D7 in erythrocytes, SYBR Green DNA fluorescence, 72 h; at 28.5 µM unless noted. In outline:
(§1)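 Erythrocytes infected with P. falciparum (0.3% parasitemia, 2.5% hematocrit) incubated with compounds 72 h at 37 C, 5% CO2. Lysis with saponin/Triton buffer containing SYBR Green I, overnight at room temperature in the dark; DNA fluorescence (485/535 nm) normalised to 0.29 uM artemisinin and DMSO.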

Assay [2] in a line: qHTS profiling of the MIPE4 collection as inhibitors of Plasmodium falciparum (DD2) proliferation (AID 743345). Particulars: P. falciparum Dd2 in erythrocytes, SYBR Green DNA, 72 h; at 28.5 µM unless noted. In outline:
as §1

Assay [3] is described as follows: qHTS profiling of the MIPE4 collection as inhibitors of Plasmodium falciparum (DD2) proliferation (Rep 2) (AID 743346). Particulars: P. falciparum Dd2 in erythrocytes, SYBR Green DNA, 72 h; at 28.5 µM unless noted. In outline: as §1
Assay [4] in a line: qHTS profiling of the MIPE4 collection as inhibitors of Plasmodium falciparum (HB3) proliferation (AID 743347).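 Also: plate controls were DMSO vehicle wells for no effect and artemisinin wells for full effect.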 Particulars: P. falciparum HB3 in erythrocytes, SYBR Green DNA, 72 h; at 28.5 µM unless noted. In outline: as §1
Assay [5] in a line: High-throughput drug toxicity screening in the BPDCN cell line Gen2.2 (AID 1224824).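 Also: cells exposed to compounds for 48 h before reading.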 The conditions noted are these: Gen2.2 BPDCN cells; at 45.8 µM (top of the series) unless noted. The essentials:
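Gen2.2, 500 cells/well, phenol red-free RPMI/10% FBS/Pen-Strep; 48 h cpd, 37 °C/5% CO2; CTG lum, 15 min RT. Norm: DMSO = 100%, bortezomib 9.2 uM final = 0%.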

Assay [6] in a line: High-throughput drug toxicity screening in the BPDCN cell line Cal-1 (AID 1224825). Particulars: Cal-1 BPDCN cell viability, qHTS; at 45.8 µM (top of the series) unless noted. The essentials:
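Cal-1 cells, 500 per well in phenol-red-free RPMI with 10% FBS, exposed to compounds for 48 hours at 37C, 5% CO2. Viability read by CellTiter-Glo luminescence; percent activity normalized to DMSO (100%) and 9.2 uM bortezomib final (0%).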

As to `CNC(=O)CN1CCC(Oc2cc3c(Nc4cccc(Cl)c4F)ncnc3cc2OC)CC1`, the parasite growth, % of DMSO control in assay [1] worked out at 11.2%. Also, the parasite growth remaining, % of DMSO control (lower = more inhibition) in assay [2] stood at 41.4%. In addition, the parasite growth, % of control (lower = inhibition) in assay [3] was determined as 16%. In addition, the growth, % of control in assay [4] is 5.64%. Also, the cell viability, % of control (lower = more cytotoxic) in assay [5] is 50.7%. Also, in assay [6], the viability (% of control) worked out at 7.61%.

Take `C=CC(=O)Nc1cccc(Oc2nc(Nc3ccc(N4CCN(C)CC4)cc3)ncc2Cl)c1`: the parasite growth, % of DMSO control in assay [1] worked out at 8.39%. In assay [2], this compound showed a parasite growth remaining, % of DMSO control (lower = more inhibition) of 16.8%. In assay [3], this compound showed a parasite growth, % of control (lower = inhibition) of 34.6%. For the same compound, in assay [4], the growth, % of control stood at 5.58%. In addition, the cell viability, % of control (lower = more cytotoxic) in assay [5] worked out at 8.16%. Moreover, the viability (% of control) in assay [6] was found to be 2.81%.

Take `CCc1cc2c(cc1N1CCC(N3CCOCC3)CC1)C(C)(C)c1[nH]c3cc(C#N)ccc3c1C2=O`: the parasite growth, % of DMSO control in assay [1] was found to be 12.5%. The compound further had a parasite growth remaining, % of DMSO control (lower = more inhibition) in assay [2] of 8.84%. The parasite growth, % of control (lower = inhibition) in assay [3] is 33.7%. For the same compound, in assay [4], the growth, % of control is 12.5%. The cell viability, % of control (lower = more cytotoxic) in assay [5] came out at 258%. For the same compound, the viability (% of control) in assay [6] amounted to 76.4%.

In turn, `COc1ccc(-n2nc(C(N)=O)c3c2C(=O)N(c2ccc(N4CCCCC4=O)cc2)CC3)cc1` had a parasite growth, % of DMSO control in assay [1] of 53.4%. The compound also registered a parasite growth remaining, % of DMSO control (lower = more inhibition) in assay [2] of 82.6%. In assay [3], this compound came in with a parasite growth, % of control (lower = inhibition) of 61.9%. In assay [4], this compound came in with a growth, % of control of 83.4%. Further, the cell viability, % of control (lower = more cytotoxic) in assay [5] turned out to be 150%. Moreover, the viability (% of control) in assay [6] worked out at 104%.

The compound `CN[C@H]1CCc2cc(OC)c(OC)c(OC)c2-c2ccc(OC)c(=O)cc21` had a parasite growth, % of DMSO control in assay [1] of 67.4%. In addition, in assay [2], the parasite growth remaining, % of DMSO control (lower = more inhibition) was determined as 90.5%. Moreover, the parasite growth, % of control (lower = inhibition) in assay [3] turned out to be 47.1%. This compound had a growth, % of control in assay [4] of 90.6%. For the same compound, the cell viability, % of control (lower = more cytotoxic) in assay [5] was 24.2%. For the same compound, the viability (% of control) in assay [6] was 11.6%.

On to `Cc1coc2c1C(=O)C(=O)c1c-2ccc2c1CCCC2(C)C`, for which, in assay [1], the parasite growth, % of DMSO control is 5.71%. The parasite growth remaining, % of DMSO control (lower = more inhibition) in assay [2] stood at 9.98%. Also, the growth, % of control in assay [4] amounted to 4.66%. For the same compound, the cell viability, % of control (lower = more cytotoxic) in assay [5] stood at 93.2%. Moreover, the viability (% of control) in assay [6] amounted to 83.1%.

In assay [1], `CNC(=O)c1ccc(N2C(=S)N(c3cnc(C#N)c(C(F)(F)F)c3)C(=O)C23CCC3)cc1F` displayed a parasite growth, % of DMSO control of 41%. Also, in assay [2], the parasite growth remaining, % of DMSO control (lower = more inhibition) is 79.8%. Besides, the growth, % of control in assay [4] came to 41.2%. Also, the cell viability, % of control (lower = more cytotoxic) in assay [5] turned out to be 7.43%. Besides, the viability (% of control) in assay [6] turned out to be 3.32%.

Turning to `COc1ccc2c(OCc3nnc4ccc(-c5ccccc5)nn34)ccnc2c1`, the parasite growth, % of DMSO control in assay [1] stood at 53.1%. The compound also displayed a parasite growth remaining, % of DMSO control (lower = more inhibition) in assay [2] of 97.5%. Besides, the growth, % of control in assay [4] amounted to 59.2%. The cell viability, % of control (lower = more cytotoxic) in assay [5] is 170%. For the same compound, in assay [6], the viability (% of control) is 105%.

Regarding `Cc1c(CN2CCN(S(C)(=O)=O)CC2)sc2c(N3CCOCC3)nc(-c3cnc(N)nc3)nc12`, in assay [1], the parasite growth, % of DMSO control was 5.64%. Further, the parasite growth remaining, % of DMSO control (lower = more inhibition) in assay [2] is 14.2%. Also, the parasite growth, % of control (lower = inhibition) in assay [3] came out at 18.4%. This compound registered a growth, % of control in assay [4] of 5.68%. For the same compound, the cell viability, % of control (lower = more cytotoxic) in assay [5] came to 16.1%. In assay [6], the viability (% of control) came out at 19.3%.

Turning to `O=C(O)CO.[NH2-].[NH2-].[Pt+2]`, the parasite growth, % of DMSO control in assay [1] amounted to 92.3%. Moreover, the parasite growth remaining, % of DMSO control (lower = more inhibition) in assay [2] is 95.3%. In assay [4], this compound had a growth, % of control of 94.7%. Further, the cell viability, % of control (lower = more cytotoxic) in assay [5] amounted to 124%. Moreover, the viability (% of control) in assay [6] is 100%.

In the case of `CC(C)Nc1cc(C(F)(F)F)cc2nc(NC(=O)c3cccnc3)nn12`, the parasite growth, % of DMSO control in assay [1] stood at 78.6%. This compound displayed a parasite growth remaining, % of DMSO control (lower = more inhibition) in assay [2] of 97.3%. In assay [4], the growth, % of control stood at 93.5%. Besides, the cell viability, % of control (lower = more cytotoxic) in assay [5] was determined as 80.4%. In assay [6], the viability (% of control) was 120%.

Turning to `C1=CCOCc2cc(ccc2OCCN2CCCC2)Nc2nccc(n2)-c2cccc(c2)OCC1`, the parasite growth, % of DMSO control in assay [1] stood at 5.07%. The parasite growth remaining, % of DMSO control (lower = more inhibition) in assay [2] is 5.48%. In assay [3], this compound registered a parasite growth, % of control (lower = inhibition) of 15.5%. The growth, % of control in assay [4] was determined as 5.8%. Moreover, in assay [5], the cell viability, % of control (lower = more cytotoxic) is 8.21%. For the same compound, the viability (% of control) in assay [6] turned out to be 5.28%.

In the case of `CCc1c2c(nc3ccc(O)cc13)-c1cc3c(c(=O)n1C2)COC(=O)[C@]3(O)CC`, the parasite growth, % of DMSO control in assay [1] came to 13.6%. Also, the parasite growth remaining, % of DMSO control (lower = more inhibition) in assay [2] was 12.1%. Moreover, in assay [4], the growth, % of control was 11.3%. The cell viability, % of control (lower = more cytotoxic) in assay [5] came to 6.79%. The viability (% of control) in assay [6] turned out to be 5.47%.
